Experimental data taken from PubChem BioAssay.
The source made the active and inactive calls.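 The calls were made as follows: active = inhibition at or above 50% relative to wild type and mutant plate controls; inactive = inhibition below 50%.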

assay: loss of swimming-algae plug formation – whole organism, Chlamydomonas reinhardtii, WT vs cilia-less mutant, absorbance, 96-well, primary screen (AID 463189); conditions: Chlamydomonas reinhardtii gravitaxis, OD600 absorbance, 2 days; at 10 µM; active compounds read high;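 also: 0% = wild type cc124 cells in DMSO and 100% = ciliumless bld1 mutant cells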

Row | Structure (SMILES) | inhibition
1 | CN1C(=O)N(c2ccccc2)C(Nc2nncs2)C1(C)C (centres undefined) | 1.2% (inactive)
2 | COc1ccc(/C=N/n2cncn2)cc1CSc1ccccn1 | 27% (inactive)
3 | COc1cc([C@@H]2[C@H]3CNCC=C3C(C#N)=C(N)C2(C#N)C#N)ccc1OC(C)C | -1.69% (inactive)
4 | Nc1nnc(Cc2ccc(Cl)c(Cl)c2)s1 | 2.91% (inactive)
5 | CCCOc1ccc(/C(O)=C2/C(=O)C(=O)N(CCN3CCOCC3)C2c2ccccc2)cc1 (centres undefined) | -3.19% (inactive)
6 | CC(C)C1Cc2c(C#N)c(N)n(C)c(=S)c2CO1 (centres undefined) | -8.05% (inactive)
7 | CNC(=O)C1CC(=O)N(Cc2ccccc2)C(=Nc2ccc(OC)cc2)S1 (centres undefined) | 1.87% (inactive)
8 | CCCOc1ccc(C2NC(=O)NC2=O)cc1 (centres undefined) | -17% (inactive)
9 | COC(=O)c1[nH]c2cc(OC)ccc2c1NC(=O)CCN1CCCC(C)(C)C1 | -7.62% (inactive)
10 | Cc1cc(OCCN2CCOCC2)nc2ccccc12 | 22.7% (inactive)
11 | CC(C)Nc1nc(NC(C)C)nc(N(C)n2cnnc2)n1 | -5.15% (inactive)
12 | COc1ccc(OC)c(C(O)c2coc3ccc(O)c(CN4CCOCC4)c23)c1 (centres undefined) | 36.3% (inactive)
13 | Cc1c([C@H]2[C@@H](CC#N)C2(C)C)c2ccccc2n1C | 11.5% (inactive)
14 | CC1=C(C(=O)Nc2ccccc2)C(c2ccncc2)C(C#N)=C(SCC(=O)NC(C)C)N1 (centres undefined) | 5.12% (inactive)
15 | CCCCCc1ccc(-c2ccc(=O)[nH]n2)cc1 | -28.2% (inactive)
16 | O=C(C1=C(O)C(=O)N(CCN2CCOCC2)C1c1cccnc1)c1cc2ccccc2o1 (centres undefined) | -5.22% (inactive)
17 | CCCCNC(=O)c1cc2n(n1)C(C(F)(F)F)CC(c1ccccc1)N2 (centres undefined) | -3.15% (inactive)
18 | CCCC1C2C(=O)N(c3ccccc3OC)C(=O)C2ON1c1ccccc1 (centres undefined) | 32.4% (inactive)
19 | CCOC(=O)C1=C(C)NC(=O)NC1c1ccc2c(c1)OCO2 (centres undefined) | -6.75% (inactive)
20 | O=C(c1cccc(Cl)c1)N1CCN(C(=O)c2ccccc2F)CC1 | -3.06% (inactive)
21 | Cc1noc(NS(=O)(=O)c2ccc(NC(=O)COc3ccccc3)cc2)c1C | 4.64% (inactive)
22 | Cc1nc(NCCN)c(C#N)c2c1COC(C)(C)C2 | 1.63% (inactive)
23 | Cn1c(=NCC(O)COc2ccccc2)sc2ccccc21 (centres undefined) | 16.2% (inactive)
24 | COc1ccc(-c2nn3c(C4CCCCC4)nnc3s2)cc1OC | 25.1% (inactive)
